Screens as filed in PubChem.
In the library only some 6.5% were active in any assay of this set; here they are far more common.
MARV entry inh – qHTS for inhibitors of binding or entry into cells for Marburg Virus; Marburg virus pseudotyped entry inhibition, cell reporter; Potency, µM (series often up to 37.8 µM), without a hit: at the top dose activity change, negative = inhibition, most hits filed as inhibitors; 1.8% of 300,000 active; calls by dose curve; tested in HEK293 cells; also: potency is read from the fitted curve at half-maximal effect
Vaccinia Venus – qHTS for Stage-Specific Inhibitors of Vaccinia Orthopoxvirus: Venus Reporter Primary qHTS; Vaccinia virus Venus reporter expression, fluorescence; AID 720580, 2013; 0.46% of 330,000 active; Potency, µM (top dose mostly 36.5 µM), for inactives: top-dose activity change, negative = inhibition, actives largely listed as inhibitors; calls by dose curve; tested in A549 cells; also: potency is read from the fitted curve at half-maximal effect; nearly all actives have a fitted effect of over 30% in size
Vaccinia mCherry – qHTS for Stage-Specific Inhibitors of Vaccinia Orthopoxvirus: mCherry Reporter Primary qHTS | Vaccinia virus mCherry reporter infection, fluorescence | Potency, µM (series often up to 36.5 µM), for inactives: at the highest dose activity change, negative = inhibition, actives largely listed as inhibitors | 0.63% of 310,000 active; calls by dose curve; tested in A549 cells; also: potency is read from the fitted curve at half-maximal effect; nearly all actives have a fitted effect of over 35% in size
FMDV antiviral – High Throughput Screening for Foot and Mouth Disease Virus Antivirals; FMDV antiviral cell-based qHTS; 1.2% of 410,000 active; Potency, µM (highest dose often 57.9 µM), for the others: at the highest dose activity change, negative = inhibition, actives largely listed as inhibitors; calls by dose curve; tested in HEK293T cells; also: read-out not given here; potency is read from the fitted curve at half-maximal effect; nearly all actives have a fitted effect of over 45% in size
LASV entry inh – qHTS for Inhibitors of binding or entry into cells for Lassa Virus; Potency, µM (series often up to 37.9 µM), for the others: at the highest dose activity change, negative = inhibition, hits mostly inhibitors; 1.2% of 300,000 active; Lassa virus pseudotype entry inhibition, cell reporter; calls by dose curve; tested in HEK293 cells; also: potency is read from the fitted curve at half-maximal effect; nearly all actives have a fitted effect of over 50% in size
HCMV antiviral – qHTS Assay for inhibitors of the human cytomegalovirus (HCMV) | HFF cells, HCMV-luciferase reporter, 72 h; stronger effect = lower value | activity change, negative = inhibition, % at 57.5 µM | 4.5% of 410,000 active; in the data active = activity change below about -60%; inconclusive = no clear call, values can overlap the other calls; inactive = above about -39%
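Cell-based, HFFs, 1000 cells/well, 16 h 37C; cpds in DMSO + HCMV-luc, MOI 1 PFU/cell; 72 h 37C; OneGlo luminescence after 5 min RT; norm. to buffer vs Salinomycin 10uM.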
The depositor's hits bear a star; i = inactive; ? = inconclusive; / = no result given; ! = a repeat was not active; [ ] = dose if it differs, or a comment. % is scaled to controls: 0 for no effect and ±100 for the full control effect.

SMILES | MARV entry inh | Vaccinia Venus | Vaccinia mCherry | FMDV antiviral | LASV entry inh | HCMV antiviral
Fc1ccc(NC(=S)NCc2ccccc2Cl)cc1 | 37.5% | -18.6% | i | 19.8% | -3.0% | -70.1*
C[C@H](CO)N1C[C@H](C)[C@@H](CN(C)C(=O)Nc2cccc(F)c2)OCc2cn(nn2)CCCC1=O | / | / | / | / | / | 23.9
C[C@H]1[C@@H](NC(=O)Nc2ccc(Cl)cc2)CC[C@@]23CCCN2C(=O)CCC[C@@H]13 | / | / | / | / | / | -9.0
COc1cc(C2c3cc4c(cc3CC3COC(=O)N32)OCO4)cc(OC)c1OC (stereo not given) | ? | ? | ? | -7.9% | ? | -88.3*
COc1ccc(CNC(=O)/C=C/c2ccc3[nH]cc(CCN(C)C)c3c2)cc1 | 35.5µM*! | -10.6% | -24.7% | 24.3% | -13.6% | ?
Cc1ccnc2ccc(N)cc12 | / | -6.5% | -15.2% | / | / | /
CC(C)CN(c1ccccc1)S(=O)(=O)c1nnc(NC(=O)C2CCCCC2)s1 | / | -6.1% | -6.2% | 6.6% | 13.5%[46.1 µM] | 5.4
Cc1cc(Br)ccc1NC(=O)COC(=O)c1ccccc1OCC(N)=O | / | -6.2% | -5.1% | / | / | /
CCC1CCCCN1Cc1c(O)ccc2c(=O)c(-c3ccccc3)coc12 (stereo not given) | ? | -11.3% | -0.6% | -1.2% | ? | -92.2*
CCN(CC)CCNC(=O)c1ccc(-n2c(-c3ccccc3)cc3c2CCCC3)cc1 | / | -13.6% | -17.4% | -15.6% | ? | -34.5
OCCOc1cccc(CN2CCC(CO)(CCOc3ccccc3)CC2)c1 | / | / | / | -13.3% | / | 20.4
CCn1ncc(CN2CCCC(C(=O)c3cccc(OC(C)C)c3)C2)c1C (stereo not given) | / | / | / | -18.9% | / | -2.9
O=C(CCCc1ccccc1)c1ccccc1 | ? | 1.8% | 6.2% | 2.8% | / | 39.9
COc1cc(SC)ccc1C(=O)N1CCN(c2ccccc2)CC1 | -23.2%[46.1 µM] | -16.6% | -14.0% | -21.9% | 12.6µM* | -1.7
CC(C)(C)c1ccc(NC(=O)COC(=O)c2ccc(NS(=O)(=O)c3ccc(F)c(F)c3)cc2)cc1 | ? | ? | -0.8% | ? | 12.6µM* | -18.1
CCc1nc2cc(C(=O)N(C)C3CCOC3)cc(NC(=O)c3ccccc3OC)c2n1C (stereo not given) | / | -15.9% | -19.3% | 2.3% | / | /
CC1(Cc2cc(Cl)ccc2C(F)(F)F)C(=O)Nc2cc(F)ccc21 (stereo not given) | / | -7.7% | -11.4% | -8.1% | / | /
C=CCNC(=S)Nc1ccc(C)c(S(=O)(=O)N2CCCCC2)c1 | -13.9% | -6.6% | -5.5% | 12.3% | -26.7% | 21.4
CCCCc1c(Cc2cccc(F)c2)ncn1CCc1ccccc1OC | / | -15.6% | -14.4% | 31.6µM* | / | -65.9*
CC(C)(C)CC(C)(C)NC(=O)C(C1CC1)N1C(=O)C(=O)c2ccccc21 (stereo not given) | / | / | / | / | / | 22.3
Cc1cc(C)c(S(C)(=O)=O)c(S(=O)(=O)c2ccc(Cl)cc2)n1 | -11.1% | -25.5% | -11.0%[1.46 µM] | -9.5% | -0.8% | -98.0*
CC(C)N(Cc1nccn1C)C(=O)c1cc(COc2ccc3ncccc3c2)on1 | -22.2%[46.1 µM] | -12.9% | ? | -5.8% | ? | -71.3*
C[C@H](O)[C@@H]1C(=O)N2CCc3c([nH]c4ccccc34)[C@@H]2C[C@@H]1N(C)C(=O)Nc1ccc(Br)cc1 | / | / | / | / | / | -0.9
CCCCCn1c(Sc2nc3ccccc3s2)nc2c1c(=O)[nH]c(=O)n2C | ? | 10µM* | 10µM* | / | ? | 17.1
Cc1cc2nc(CCN(C(=S)NCC3CCCO3)C3CCCC3)[nH]c2cc1C (stereo not given) | / | / | / | -0.1% | / | -62.9*
SMILES | MARV entry inh | Vaccinia Venus | Vaccinia mCherry | FMDV antiviral | LASV entry inh | HCMV antiviral
CCOC(=O)C1=CC[C@@H](c2cccc(Br)c2)N(S(=O)(=O)c2ccc(F)cc2)[C@H]1c1cccc(Cl)c1 | / | -8.7% | ? | -1.9% | / | -73.5*
OCCN1CCN(Cc2cc(Cl)c3cccnc3c2O)CC1 | ? | / | / | -10.5% | ? | -33.0
CC1O[C@@H](OC2CC(O)[C@@]3(CO)C4C(O)C[C@@]5(C)C(C6=CC(=O)OC6)CC[C@]5(O)C4CC[C@]3(O)C2)C(O)C(O)C1O (stereo not given in full) | / | 0.282µM* | 0.316µM* | 0.0% | / | /
O=C(CSc1nnc2c(n1)[nH]c1ccc(F)cc12)NCc1ccc(F)cc1 | 2.9%[46.1 µM] | -5.3% | 5.3% | -9.5% | / | -34.0
CCOC(=O)C1=C[C@@H](C2CCCCC2)N(S(=O)(=O)c2ccc([N+](=O)[O-])cc2)[C@H]1c1ccccc1 | / | -1.0% | 12.9% | ? | / | -77.0*
C=CCNc1nc(-c2ccccc2)c(C(=O)OCC)cc1C#N | ? | -25.6% | -17.7% | ? | ? | 20.8
CCc1ccc(-n2c(SCC(=O)NC(C)CC)nc3n[nH]c(C)c3c2=N)cc1 (stereo not given) | / | -26.2% | -29.4% | -18.1% | -11.3%[46.1 µM] | ?
Nc1nc2c(nc(Br)n2[C@@H]2O[C@H]3COP(=O)(O)O[C@H]3[C@@H]2O)c(=O)[nH]1 | / | / | / | -3.6% | / | /
CCOc1ccc(C(=O)Nc2cccc(C(=O)O)c2C)cc1Cl | 5.8µM* | -8.5% | i | 1.78µM* | 9.2µM* | ?
CN(C)CCNC(=O)c1sc2nc(-c3ccccc3)cc(C(F)(F)F)c2c1N | 5.01µM* | ? | ? | -25.3% | ? | -9.2
O=[N+]([O-])c1ccc(SCc2c(F)cccc2Cl)nc1 | ? | -9.4% | -8.2% | -14.5% | 10.5%[46.1 µM] | -60.8*
C[C@H](CCC(=O)O)[C@H]1CC[C@H]2[C@@H]3CC[C@@H]4C[C@H](O)CC[C@]4(C)[C@H]3C[C@H](O)[C@]12C | / | -14.7% | -3.7% | ? | / | ?
CC[n+]1c(/C=C/Nc2ccccc2)sc2ccccc21 | ? | 12.2% | -7.1% | -19.6% | -23.1% | -16.0
Cc1ccc2cc(C3C(C#N)=C(N)Oc4c3ccc3cccnc43)c(=O)[nH]c2c1 (stereo not given) | ? | -29.9% | -27.6% | -16.7% | ? | -103.5*
CN(Cc1cnccn1)Cc1nc(Cc2ccccc2Cl)no1 | -3.0%[46.1 µM] | -17.0% | i | -9.4% | 21.9%[46.1 µM] | -22.2
COc1cccc([C@H]2Oc3ccc(OC)cc3C(=NOC[C@@H](C)[C@H](OCc3ccccc3)C(C)C)[C@H]2O)c1 | 10.0%[14.2 µM] | / | / | / | / | /
COc1cc(CNCc2ccccn2)ccc1OCc1ccccc1Cl | ? | -22.2% | -21.1% | ? | -17.9% | -66.8*
CCOC(=O)N1CC=C2C(C#N)=C(N)C(C#N)(C#N)[C@H](c3cccs3)C2C1 (stereo not given in full) | ? | -18.2% | -24.7% | ? | -14.4% | -26.1
O=C1/C(=C/c2ccccc2Cl)SC(=S)N1CCCC(=O)N(CCO)c1ccccc1 | / | / | / | ? | / | -90.8*
Nc1ccc2c(c1)oc1ccccc12 | ? | -13.3% | -4.8% | 41.5% | ? | 113.5
